# Several values for one entry are separate records, joined by “and”; a condition that tells them apart may be missing. Equal entries are not always repeated. The panel holds about 83,000 compounds, 20% with a hit somewhere; the sample as a whole holds those more often.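 Percent growth is the endpoint: 0 to 100 indicates growth inhibition (40 means 60% inhibition), 0 means no net growth, and negative values indicate cell death.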 A number with no mark means an inactive call. Activity calls are given as the source filed them.
# System: HL-60(TB) leukemia
# Assay: NCI-60 one-dose screen, 48 h (100 = growth as untreated, 0 = no growth, -100 = all killed)
# Conditions: 10 µM unless noted
# Protocol: Growth inhibition of the HL-60(TB) human tumor cell line is measured as a screen for anti-cancer activity. Cells are grown in 96 well plates and exposed to the test compound for 48 hours. Compounds are tested at a single concentration, which is 10^-5 M for most compounds. The reported endpoint is percent growth (GI% or GIPRCNT), where numbers from 0 - 100% represent growth inhibition, and numbers from -100% - 0 represent cell death. For example, a value of 40 represents 60% growth inhibition. A value of 0 means no net growth occurred over the course of the experiment. A value of -40 indicates 40% of cells at the beginning of the experiment died by the end of the experiment. A value of -100 means all cells are dead at the end of the experiment.
# NCI-60 Human Tumor Cell Lines Screen was performed using the standard one-dose NCI protocol, which is described in more detail at https://dtp.cancer.gov/discovery_development/nci-60/default.htm.
# Compounds with GIPRCNT values below 10 were considered active. Activity score was based on GIPRCNT using the following formula: […]
# Score is 0 for GIPRCNT values of 100 or above, 50 for GIPRCNT values of 0, and 100 for GIPRCNT values of -100.
row,Compound,growth
1,Nc1cc(-c2c[nH]c3ccc(Br)cc23)nc2cc(-c3c[nH]c4ccccc34)nn12,-15% (active)
2,C=C1CC[C@@H]2[C@]3(C)COC(c4ccccc4)O[C@@H]3CC[C@@]2(C)[C@@H]1C/C=C1/C(=O)OCC1OC(C)=O (stereo not given in full),-52.4% (active)
3,COc1ccc(-c2cc(C)nc3[nH]c(=O)sc23)cc1,75.6%
4,COC(=O)c1c(C(=O)OC)c2n(c1C)[C@@H]([C@@H](C)[C@H]1CC[C@H]3[C@@H]4CCC5=CC(=O)CC[C@]5(C)[C@H]4CC[C@]13C)SC2,7% (active)
5,COc1ccc(C(=O)/C=C/c2ccc(OCc3ccccc3)c(OC)c2)cc1OC,5.55% (active)
6,CCOC(=O)C1=C(N)N(c2ccccc2)C2=C(C(=O)CC(C)(C)C2)C1c1ccc([N+](=O)[O-])cc1 (stereo not given),92.9%
7,O=C1N/C(=N\c2nccs2)S/C1=C\c1cccs1,25.1%
8,COc1ccc2c(c1)c(-c1cc3nc(-c4cn(C)c5ncccc45)cc(N)n3n1)cn2C,-66.3% (active)
9,CC1(C)CC[C@]2(C(=O)O)CC[C@]3(C)C(=CCC4[C@@]5(C)C[C@@H](O)[C@@H]6OC(c7ccccc7F)OC[C@@]6(C)C5CC[C@]43C)C2C1 (stereo not given in full),2.91% (active)
10,N#Cc1ccc(NC(=O)CSc2ccc(-c3ccc(Br)cc3)nn2)cc1,82.9%
11,O=C(CNc1nc(-c2ccccc2)cs1)Nc1ccc([N+](=O)[O-])cc1,5.69% (active)
12,O=CNc1cccc(-n2cnc3cc(-c4ccc(O)cc4)ccc32)c1,8.14% (active)
13,O=C(CSc1nnc(-c2ccc(-c3nc4ccccc4[nH]3)cc2)o1)Nc1ccccc1,53.5%
14,Brc1ccc(/C=N/Nc2ncnc3sc4c(c23)CCN(Cc2ccccc2)C4)cc1,19.9%
15,COc1ccc(N=Nc2c(N)nn3c(-c4cc5ccccc5oc4=O)ccnc23)cc1,73.9%
16,COc1cccc(-c2nc(Nc3ccc(S(N)(=O)=O)cc3)c3ccccc3n2)c1,35%
17,CCC(C)(C)c1ccc(OCCCCN2CCN(c3ccncc3)CC2)cc1,-57.7% (active)
18,CN1C(=O)/C(=C/c2ccco2)S/C1=N/c1nccs1,102%
19,COc1ccc2cc([C@H](C)C(=O)NCc3ccccc3)ccc2c1,5.91% (active)
20,COc1ccc(NC(=O)Cn2c(/C=C/c3cccc(Br)c3)nc3ccccc3c2=O)cc1,92.9%

row,Compound,growth
1,C#CCOc1ccc(/C=N/Nc2nc(-c3ccc(Cl)cc3)cs2)cc1OC,20.1%
2,Cn1cc(-c2cc(N)n3nc(-c4c[nH]c5ccccc45)cc3n2)c2cc(F)ccc21,7.1% (active)
3,C=C1CCC2C3(C)COC(c4ccc(F)cc4)OC3CCC2(C)C1CC(O)C1=CCOC1=O (stereo not given),35.9%
4,O=c1[nH]c2ccc(Cl)cc2cc1CSc1ccc(Nc2nccc(-c3ccc4ccccc4c3)n2)cc1,91.4%
5,COc1ccc(C(=O)NC(=S)N2CCN(c3ncnc4c3cnn4-c3ccccc3)CC2)cc1,80.5%
6,Oc1ccc(F)c(Nc2nc(SCCN3CCOCC3)nc3c2cnn3CC(Cl)c2ccc(Br)cc2)c1 (stereo not given),2.22% (active)
7,c1n[nH]cc1-c1nc2ccc3cn[nH]c3c2c2c1CCCC2,94.4%
8,O=C(Cn1nc(-c2ccccc2)ccc1=O)N/N=C/c1ccc(N2CCOCC2)cc1,96.3%
9,O=c1onc(-c2cc3ccccc3nc2Cl)n1-c1cccc2ccccc12,33.5%
10,COc1cc2oc(-c3cccc(C(=O)Nc4cccc([N+](=O)[O-])c4)c3)cc(=O)c2c(OC)c1OC,101%
11,COc1cccc(/C=C2\N=C(C)N(CCc3ccc(S(N)(=O)=O)cc3)C2=O)c1,89.4%
12,O=C(OCCOCCO)N(c1cccc(Br)c1)c1nc(SCCN2CCOCC2)nc2c1cnn2CC(Cl)c1ccc(Br)cc1 (stereo not given),-46.8% (active)
13,CN1C(=O)N(C)C2SC(N/N=C/c3ccccc3)=NC21 (stereo not given),8.73% (active)
14,COc1ccc2nc(Cl)c(-c3cc(-c4ccccc4)nc(=S)[nH]3)cc2c1,19.6%
15,Cc1ccc(C(=O)Nc2cc(-n3ccnc3C)cc(C(F)(F)F)c2)cc1C#Cc1cnc2cccnn12,-28.8% (active)
16,COc1cccc(-c2ccc(/C=N/NC(=O)c3[nH]c4ccc(Br)cc4c3-c3ccccc3)o2)c1,-38.4% (active)
17,CC1=C(C(=O)Nc2ccccc2)C(c2cccc(Cl)c2Cl)n2c(nc3ccccc32)N1 (stereo not given),9.78% (active)
18,CC1(C)CC(=O)C2=C(C1)OC(N)=C(c1nc3ccccc3[nH]1)C2c1ccc(Cl)cc1 (stereo not given),22% and 106%
19,COC1=C[C@]23CCC(=O)N2CCc2cc4c(cc2[C@@H]3[C@@H]1OC(=O)[C@H](C)O)OCO4,-28.6% (active)
20,CC(C)Sc1nc(NC2CC2)c(C#N)c(-c2ccccc2)n1,98.1%

# Source: PubChem BioAssay (NCI)
